Laboratory results from PubChem BioAssay (NCI).
About 83,000 compounds went through this panel and 20% of them were active in at least one assay; those are over-represented in the sample as a whole.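 Values shown are percent growth following 48 h exposure of cells in 96-well plates to a single concentration of compound; below 10 was considered active.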 Values without a mark were called inactive. Active and inactive are the calls of the source.

Columns and labels:
Experiment in all cases: NCI-60 one-dose screen, 48 h (100 = growth as untreated, 0 = no growth, -100 = all killed)
Settings in all cases: 10 µM unless noted
NCI-H23 lung = tested on: NCI-H23 lung
NCI-H226 lung = tested on: NCI-H226 lung
NCI-H322M lung = tested on: NCI-H322M lung
HOP-62 NSCLC = tested on: HOP-62 NSCLC
NCI-H460 lung = tested on: NCI-H460 lung
HOP-92 NSCLC = tested on: HOP-92 NSCLC
NCI-H522 lung = tested on: NCI-H522 lung
A549/ATCC NSCLC = tested on: A549/ATCC NSCLC
786-0 renal = tested on: 786-0 renal
COLO 205 colon = tested on: COLO 205 colon
DU-145 prostate = tested on: DU-145 prostate
K-562 leukemia = tested on: K-562 leukemia
MALME-3M melanoma = tested on: MALME-3M melanoma
MDA-MB-231 breast = tested on: MDA-MB-231 breast
RXF 393 renal = tested on: RXF 393 renal
SF-268 CNS = tested on: SF-268 CNS
SF-295 CNS = tested on: SF-295 CNS
SF-539 CNS = tested on: SF-539 CNS
UACC-257 melanoma = tested on: UACC-257 melanoma
M14 melanoma = tested on: M14 melanoma

| Structure (SMILES) | growth (NCI-H23 lung) [%] | growth (NCI-H226 lung) [%] | growth (NCI-H322M lung) [%] | growth (HOP-62 NSCLC) [%] | growth (NCI-H460 lung) [%] | growth (HOP-92 NSCLC) [%] | growth (NCI-H522 lung) | growth (A549/ATCC NSCLC) [%] | growth (786-0 renal) | growth (COLO 205 colon) | growth (DU-145 prostate) [%] | growth (K-562 leukemia) [%] | growth (MALME-3M melanoma) | growth (MDA-MB-231 breast) | growth (RXF 393 renal) | growth (SF-268 CNS) | growth (SF-295 CNS) [%] | growth (SF-539 CNS) [%] | growth (UACC-257 melanoma) [%] | growth (M14 melanoma) |
| --- | --- | --- | --- | --- | --- | --- | --- | --- | --- | --- | --- | --- | --- | --- | --- | --- | --- | --- | --- | --- |
| COc1cccc(-c2nc3occn3c2-c2ccnc(NCCNS(=O)(=O)c3cccc4ccccc34)n2)c1 | 103 | 99.6 | 104 | 103 | 101 | 122 | 102% | 105 | 97.8% | 96% | 107 | 95.1 | 111% | 112% | 102% | 96.8% | 106 | 109 | 104 | 117% |
| CCCCC[n+]1ccc(SCC(=O)N(C)c2ccc(Oc3ccccc3)cc2)c2ccccc21 | 90.3 | 106 | 107 | 115 | 107 | 99.9 | 63.3% | 96.2 | 102% | 20.9% | 112 | 25.4 | 84.8% | 110% | 115% | 116% | 91.4 | 107 | 96.2 | 102% |
| CC1(C)CC(=O)C2=C(C1)N(c1ccc(F)cc1F)C(N)=C(C#N)C2c1cc(Br)ccc1F (stereo not given) | 86.7 | 103 | 95.4 | 89.9 | 95 | 119 | 80.7% | 79.3 | 98.6% | 118% | 95.4 | 87.6 | 99% | 96.4% | 103% | 103% | 105 | 87.8 | 101 | 85.1% |
| O=[N+]([O-])CC(c1ccccc1F)c1c[nH]c2ccccc12 (stereo not given) | 82.5 | 81.9 | 96 | 69 | 94.8 | 80.9 | 23.2% | 70 | 87.7% | 80.4% | 97.2 | 17.9 | 66.9% | 56.5% | 80% | 80.4% | 67.9 | 76.3 | 87.1 | 52.3% |
| O=C(/C=C(/C=C/c1csc2ccccc12)OB(F)F)/C=C/c1csc2ccccc12 | 23 | 27.9 | 96.9 | 90.7 | 66.7 | 44.6 | 2.34% (active) | 70.1 | -2.14% (active) | -2% (active) | 28.5 | 23.2 | 9.2% (active) | 2.45% (active) | -28.4% (active) | 5.79% (active) | 87 | 40.8 | 57.7 | 8.88% (active) |
| CC(=O)c1cc2c(N)c(C(=O)Nc3cccc4ccncc34)sc2nc1C | 102 | 104 | 105 | 91.8 | 104 | 75.2 | 96% | 97.9 | 98.5% | 102% | 109 | 82.2 | 101% | 93% | 104% | 98.5% | 85 | 94.1 | 96.2 | 75.8% |
| COC(=O)C(OC(C)=O)C(OC(C)=O)c1ccc(OC)c(OC)c1 (stereo not given) | 96.8 | 98.4 | 93.4 | 98.2 | 104 | 110 | 85.9% | 80.1 | 101% | 123% | 102 | 83.2 | 104% | 92.7% | 125% | 99.6% | 101 | 105 | 82.5 | 93.9% |
| C=C(C)[C@@H]1CC[C@]2(C(=O)N3CCN(C)CC3)CC[C@]3(C)[C@H](CC[C@@H]4[C@@]5(C)C/C(=C/c6ccncc6)C(=O)C(C)(C)[C@@H]5CC[C@]43C)[C@@H]12 | 74.4 | 61.9 | 85.4 | 85.1 | 37.2 | 39.7 | 47.6% | 40.4 | 65% | 53.7% | 72.7 | 21 | 62% | 74.3% | 49.4% | 62.3% | 75.2 | 73.4 | 56.9 | 68.5% |
